Screening data from PubChem BioAssay.
Rab9 prom act: qHTS Assay for Rab9 Promoter Activators | 2.8% of 320,000 active | Potency, µM (doses to about 9.22 µM), inactives show at the top dose activation, negative = inhibition, most hits filed as activators | AID 485297, 2010 | Huh7 Rab9 promoter-luciferase reporter, luminescence, 24 h; also: % of control where 0% means no effect; nearly all actives have a fitted effect of over 60% in size
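Luciferase signal after 10 min detection reagent at ambient indicates Rab9 promoter upregulation; stably transfected Huh7 cells were treated 24 h with compound in DMSO at 37 °C, 5% CO2.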
NPC1 prom act: qHTS Assay for NPC1 Promoter Activators. AID 485313, 2010. 2.4% of 320,000 active. Huh7 NPC1 promoter luciferase reporter, 24 h. Potency, µM (series often up to 9.22 µM), for the others: at the highest dose activation, usual class: activators; also: % of control where 0% means no effect; nearly all actives have a fitted effect of over 60% in size
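Luminescence read-out of NPC1 promoter-driven luciferase in stably transfected Huh7 cells; compounds delivered in DMSO and left 24 h at 37C, 5% CO2, qHTS titration format.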
ELG1 genotoxic: qHTS screen for small molecules that induce genotoxicity in human embryonic kidney (HEK293T) cells expressing luciferase-tagged ELG1; HEK293T ELG1-luciferase reporter, luminescence, 16 h; 1.3% of 330,000 active; AID 504466, 2011; Potency, µM (titrated, usually from 46 µM), inactives show at the top dose activity change, positive = activation, actives largely listed as activators; also: % of control where 0% means no effect; nearly all actives have a fitted effect of over 60% in size
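HEK293T cells expressing luciferase-tagged ELG1 were treated with compound or DMSO for 16 hr at 37°C. Luciferase activity was then read after 30 min with ONE-Glo at room temperature; rising signal flags genetic stress.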
SMN2 splice up: qHTS Assay for Enhancers of SMN2 Splice Variant Expression. AID 1458, 2008. 2.8% of 210,000 active. Potency, µM (doses to about 46.1 µM), for the others: at the top dose activity change, positive = activation, usual class: activators. HEK293 SMN2-luciferase splicing reporter, luminescence, 30-36 h; also: % of control where 0% means no effect; nearly all actives have a fitted effect of over 55% in size
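HEK293 cells carry an SMN2 minigene-luciferase reporter in which exon 7 inclusion puts luciferase in frame. Cells were seeded at 2000 cells/well, attached for 10-12 hours, then exposed to compounds for 30-36 hours at 37C before ONE-Glo luminescence.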
FLuc modulator: qHTS profiling assay for firefly luciferase inhibitor/activator using purifed enzyme and Km concentrations of substrates (counterscreen for miR-21 project); Luciferin 4-monooxygenase (Photinus pyralis), P08659; purified FLuc, Km substrates, luminescence inhibition; Potency, µM (series often up to 57.5 µM), without a hit: at the highest dose activity change, negative = inhibition, actives largely listed as inhibitors; 6.9% of 360,000 active;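 also: plate controls were vehicle for no effect and reference inhibitor for full effect; nearly all actives have a fitted effect of over 55% in size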
Target sequence (P08659 whole entry, looked up): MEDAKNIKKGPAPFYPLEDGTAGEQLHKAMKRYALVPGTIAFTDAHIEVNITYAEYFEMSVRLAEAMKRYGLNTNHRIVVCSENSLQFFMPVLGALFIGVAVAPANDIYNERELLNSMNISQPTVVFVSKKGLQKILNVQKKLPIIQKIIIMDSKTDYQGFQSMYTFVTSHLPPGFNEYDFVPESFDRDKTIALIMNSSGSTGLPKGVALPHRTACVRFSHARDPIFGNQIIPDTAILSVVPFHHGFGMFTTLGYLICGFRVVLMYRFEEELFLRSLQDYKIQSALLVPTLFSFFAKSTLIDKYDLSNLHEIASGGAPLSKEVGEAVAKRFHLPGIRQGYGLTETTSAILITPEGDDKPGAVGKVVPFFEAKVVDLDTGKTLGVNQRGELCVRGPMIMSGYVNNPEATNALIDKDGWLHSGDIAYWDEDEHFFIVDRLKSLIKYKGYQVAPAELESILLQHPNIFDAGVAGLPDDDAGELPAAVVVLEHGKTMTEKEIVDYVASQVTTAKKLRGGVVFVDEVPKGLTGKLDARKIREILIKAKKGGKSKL
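Purified P. pyralis luciferase, 10 nM final, with Km-level 10 uM D-luciferin and 10 uM ATP in 50 mM Tris acetate pH 7.5, 10 mM Mg acetate, 0.01% Tween-20, 0.05% BSA; 6-point qHTS titration about 60 µM downward; luminescence read.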
ELG1 DNA repair: qHTS screen for small molecules that inhibit ELG1-dependent DNA repair in human embryonic kidney (HEK293T) cells expressing luciferase-tagged ELG1; HEK293T ELG1-luciferase reporter, luminescence, 16 h; DNA damage induced by 5-fluorouridine; Potency, µM (series often up to 46.1 µM), without a hit: at the top dose activity change, negative = inhibition, usual class: inhibitors; 2.3% of 330,000 active; AID 504467, 2011; also: % is scaled to controls: 0 for no effect and ±100 for the full control effect; nearly all actives have a fitted effect of over 55% in size
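Quantitative HTS, concentration-response format. 2,000 cells/well co-treated with 5-fluorouridine and compound, 16 hr in 5% CO2 at 37 °C; ONE-Glo luminescence read after 30 min.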
Numbers without * were called inactive; u = inconclusive; x = not tested or not shown; [ ] = dose if it differs, or a comment. Most compounds without a hit are left out; they make up all but 9.3% or so of the library. Calls follow the shape of the dose curve; as a rule, active = well fitted curve in the direction sought with a large enough effect; inconclusive = small, poorly fitted or top-dose-only effect, or another doubt; inactive = no such curve, though single readings can be large; an effect the other way counts as inactive or inconclusive. Potency is read from the fitted curve at half-maximal effect.

SMILES	Rab9 prom act	NPC1 prom act	ELG1 genotoxic	SMN2 splice up	FLuc modulator	ELG1 DNA repair
CC(=O)N1CCN(c2ccc(Nc3nc(C)nc4c3oc3ccccc34)cc2)CC1	-4%	-6%	-30%	-40%	-3%	u
CN[C@H](CC(C)C)C(=O)N[C@H]1C(=O)N[C@@H](CC(N)=O)C(=O)N[C@H]2C(=O)N[C@H]3C(=O)N[C@H](C(=O)N[C@H](C(=O)O)c4cc(O)cc(O)c4-c4cc3ccc4O)[C@H](O)c3ccc(c(Cl)c3)Oc3cc2cc(c3O[C@@H]2O[C@H](CO)[C@@H](O)[C@H](O)[C@H]2O[C@H]2C[C@](C)(N)[C@H](O)[C@H](C)O2)Oc2ccc(cc2Cl)[C@H]1O	x	x	x	9%	x	x
O=C(Nc1ccc2snnc2c1)Nc1cccc2ccccc12	4%	-4%	-1%	-8%	21µM*	u
N#CNC(=Nc1ccc(F)cc1)SCc1ccccc1	-3%	-3%	3%	-1%	1%	16%
O=C(NCc1ccc(F)cc1)c1ccc(N2CCc3ccccc32)c([N+](=O)[O-])c1	-5%	-1%	-2%	-62%	0%	u
CCOC(=O)c1c(NC(=O)c2ccco2)sc2c1CCCC2	1%	9%	12%	-12%	3%	2%
CCCOc1ccc(-c2cnc(SCC(N)=O)nc2N)cc1	2%	2%	0%	-24%	-13%	4%
Cc1ccc(-n2c(=O)c3c4c(sc3n(Cc3cccc(Cl)c3)c2=O)CCC4)cc1C	x	x	x	-5%	-1%	x
COc1ccc(NC(C)=O)cc1NC(=O)CSc1nnc(-c2cccnc2)n1C	0%	1%	-3%	-18%	7%	7%
COc1cc(NC(=O)c2nccnc2N)cc(C(=O)Nc2cccc(C(F)(F)F)c2)c1	-6%	-3%	6%	x	11µM*	0%
Cc1ccc(-c2csc(NC(=O)COC(=O)c3cccc(S(=O)(=O)N4CCOCC4)c3)n2)cc1	2.5µM*	3.2µM*	u	x	11µM*	u
CC1CCCCN1C(=O)CSc1nnc(-c2ccccc2F)o1 (configuration not stated)	2.5µM*	2.5µM*	u	x	u	u
COc1ccc(-c2cc3ccc(OCC(=O)NCC4CCC(C(=O)O)CC4)cc3oc2=O)cc1 (configuration not stated)	4.5µM*	3.2µM*	u	x	0.95µM*	u
O=C(Nc1ccccc1)Nc1ccc(C(=O)N2CCOCC2)cc1	1%	u	u	20µM*	13µM*	u
Cc1ccc(C)c(NC(=O)c2cc(S(=O)(=O)NCc3ccccc3)ccc2F)c1	x	x	x	x	-4%	x
O=C(Nc1ccccc1F)c1ccc(COc2ccc(Cl)cc2Cl)o1	0%	-1%	-3%	13µM*	u	10%
Cc1ccc2cc(CN(Cc3ccco3)C(=S)NCC3CCCO3)c(=O)[nH]c2c1 (configuration not stated)	-20%	-3%	-6%	x	5%	21µM*
O=C(NCCO)c1ccc2c3n(nc2c1)-c1ccccc1CO3	2.8µM*	0.5µM*	u	x	2.1µM*	u
CCC(CC)COC(=O)C1=C(C)NC(=O)NC1c1cccc([N+](=O)[O-])c1 (configuration not stated)	-1%	-4%	-8%	x	1%	-8%
COc1ccccc1C1=NNC(=NCc2ccccc2)SC1	20%	11%	6%	-5%	u	30%
O=C(CCN1C(=O)/C(=C\c2ccco2)SC1=S)Nc1ccc(C(=O)O)c(O)c1	-1%	0%	0%[9.26 µM]	x	11µM*	19%
O=C(O)c1ccc(-c2nc3scc(-c4ccccc4)c3c(=O)[nH]2)cc1	-10%	0%	-1%	x	9.5µM*	-3%
O=[N+]([O-])c1cccc(/C=N/Nc2nc(N3CCOCC3)nc(N3CCOCC3)n2)c1	1%	-3%	-8%	5%	-1%	u
Cc1cccc(C)c1OCC(=O)Nc1cccc(C(=O)O)c1	2.5µM*	1.4µM*	u	6.3µM*	2.1µM*	u
O=C(CSc1nc2cc(Cl)ccc2s1)c1cc2ccccc2o1	1%	-2%	7%	-5%	-7%	u
SMILES	Rab9 prom act	NPC1 prom act	ELG1 genotoxic	SMN2 splice up	FLuc modulator	ELG1 DNA repair
CCOc1ccccc1NC(=O)CSc1nnc(N)s1	x	x	x	3%	-8%	x
COCCNc1nc(NCc2cccc(Cl)c2)c2cnn(C)c2n1	x	x	x	x	-4%	x
COc1ccc(C)c2sc(=NC(=O)c3cccc(N4C(=O)CCC4=O)c3)n(C)c12	u	u	u	x	6.7µM*	u
O=C(O)c1ccccc1N=Cc1c(O)n(-c2nccs2)c(=O)c2ccccc12	2%	-2%	-8%	x	-3%	u
COc1ccccc1Nc1ncnc2c1nc1n2CCCCC1	x	x	x	x	-14%	x
NC(=O)c1ccc(-c2noc(-c3ccccc3F)n2)cc1	0.32µM*	0.32µM*	u	x	3µM*	u
O=C(NC(=S)N1CCOCC1)c1cn(-c2ccccc2)nc1-c1ccccc1	1%	0%	-8%	x	17µM*	18µM*
COc1cccc(-c2cc(C(F)(F)F)n3ncc(C(=O)NCC4CCCO4)c3n2)c1 (configuration not stated)	-3%	-3%	0%	17%	7%	6.5µM*
Cc1ccc(S(=O)(=O)N2CCN(C(=O)c3cc4c(s3)CCCC4)CC2)cc1	-9%	-9%	-1%	x	4%	6%
O=C(Nc1nc(-c2ccc(-c3ccccc3)cc2)cs1)C1CCCO1 (configuration not stated)	0%	7%	5%	-27%	8.5µM*	u
O=C(OCC(=O)c1ccc[nH]1)c1ccccc1	u	8%	u	-30%	17µM*	u
COc1cc2c(cc1OC)C(C(=O)N1CCN(c3ccccc3)CC1)C(c1cccs1)N(C)C2=O (configuration not stated)	0%	-4%	-7%	2%	8%	18µM*
O=C(CSc1nnnn1C1CCCC1)c1ccc2c(c1)OCCO2	0.63µM*	1.1µM*	15%	21%	0.76µM*	u
Fc1cccc(CSc2nc3ccncc3[nH]2)c1	u	25%	16%	11µM*	u	u
O=C1N/C(=C/c2ccsc2)C(=O)N1c1ccccc1	2.8µM*	u	u	29%	u	u
Cc1ccc(C(=O)Nc2ncc(Cc3ccccc3)s2)o1	3.2µM*	1.4µM*	u	x	0.95µM*	u
Cc1c(NC(=O)COc2cccc(F)c2)c(=O)n(-c2ccccc2)n1C	-5%	-1%	2%	x	-1%	10%
